POLK inh: blocks human DNA polymerase kappa activity | Q9UBT6 | purified Pol kappa, fluorescent DNA synthesis assay, 10 min | Potency, µM (doses to about 107 µM), most hits filed as inhibitors | 0.53% of 400,000 active
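Kinetic fluorescence readout at 0 and 10 min followed reaction start with substrate at 50 nM final. Beforehand, enzyme (10 nM Pol kappa) stood 15 min with compound at room temperature; buffer-only wells were negative controls.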
PI5P4K alpha inh: blocks human PI5P4K alpha kinase activity. P48426. PI5P4Kalpha enzyme, ADP-Glo luminescence, 60 min; stronger effect = lower value. max response, %. 1.2% of 330,000 active. AID 652105; active means max response of -50% or lower; inconclusive means between -30% and -50%; inactive means -30% or higher; further: value at the top dose of about 77 µM
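Luminescence from ADP-Glo served as readout of PI5P4Kalpha activity in a qHTS format. Reaction: enzyme, substrate, compound, ATP at 5 microM final, 60 min at RT.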
WRN helicase inh: WRN helicase (human) inhibition; WRN helicase unwinding, fluorescent forked duplex, kinetic; Potency, µM (series often up to 114 µM), hits mostly inhibitors; 0.46% of 360,000 active; Q14191; further: nearly all actives have a fitted effect of over 55% in size
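Primary qHTS, 1536-well format. 20 nM WRN + compound, 15 min RT; start with 100 nM forked fluorophore/quencher duplex, 2 mM ATP (final); kinetic read ex 525/em 598 nm.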
POLB inh: inhibitors of human DNA polymerase beta | Potency, µM (top dose mostly 114 µM), hits mostly inhibitors | Pol beta primer extension/strand displacement, fluorescence kinetic | AID 485314 | 1.3% of 340,000 active | P06746
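Curves were derived by four-parameter Hill fits of normalized qHTS data. The kinetic fluorescent primer-extension read was taken at 0 and 10 min after 50 nM substrate, following a 15 min room-temperature preincubation of 10 nM enzyme with compounds.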
POLH inh: blocks human DNA polymerase eta activity | Potency, µM (titrated, usually from 114 µM), usual class: inhibitors | recombinant Pol eta, fluorescent DNA replication assay | 1.2% of 390,000 active | AID 588591 | Q9Y253
Target sequence (Q9Y253 whole entry, looked up): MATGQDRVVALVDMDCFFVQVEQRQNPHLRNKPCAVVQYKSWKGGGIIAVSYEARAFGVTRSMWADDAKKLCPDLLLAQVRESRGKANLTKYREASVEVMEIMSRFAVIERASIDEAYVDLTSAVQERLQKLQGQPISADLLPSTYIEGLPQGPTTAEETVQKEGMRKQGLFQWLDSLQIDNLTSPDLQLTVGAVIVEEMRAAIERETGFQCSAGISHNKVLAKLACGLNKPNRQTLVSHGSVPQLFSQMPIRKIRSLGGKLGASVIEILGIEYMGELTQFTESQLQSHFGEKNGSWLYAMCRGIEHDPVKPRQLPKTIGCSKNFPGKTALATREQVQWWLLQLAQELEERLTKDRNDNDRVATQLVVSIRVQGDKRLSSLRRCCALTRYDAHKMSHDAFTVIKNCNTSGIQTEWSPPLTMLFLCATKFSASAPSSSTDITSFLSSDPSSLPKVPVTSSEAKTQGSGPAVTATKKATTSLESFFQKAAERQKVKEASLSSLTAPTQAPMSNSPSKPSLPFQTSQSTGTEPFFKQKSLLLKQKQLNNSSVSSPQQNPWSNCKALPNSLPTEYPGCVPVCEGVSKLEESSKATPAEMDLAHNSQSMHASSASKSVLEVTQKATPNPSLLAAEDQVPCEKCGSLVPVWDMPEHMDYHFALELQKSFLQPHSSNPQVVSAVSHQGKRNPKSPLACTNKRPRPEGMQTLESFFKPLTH
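Pol eta (10 nM) was preincubated with compounds for 15 min at room temperature, after which fluorescent replication substrate (50 nM final) was added to start the reaction. Fluorescence was read kinetically at 0 and 10 min.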
POLI inh: blocks human DNA polymerase iota activity. Potency, µM (highest dose often 115 µM), hits mostly inhibitors. Pol iota fluorescent replication assay, 10 min. Q9UNA4. 1% of 390,000 active
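Fluorescent replication assay read twice, at 0 min and 10 min after adding 50 nM (final) substrate. Enzyme (10 nM) and compounds were first incubated 15 min at room temperature; enzyme-free buffer wells were negative controls.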
Of the large screens only hits and unclear results are named; the others gave an inactive call. Most compounds without a hit are left out; they make up all but 2.8% or so of the library. Unless noted, the call rests on the fitted dose curve; in most records, active means well fitted curve in the direction sought with a large enough effect; inconclusive means small, poorly fitted or top-dose-only effect, or another doubt; inactive means no such curve, though single readings can be large; an effect the other way counts as inactive or inconclusive.

CN(C)c1ccc(/C=C/c2ccnc3ccccc23)cc1N	POLI inh 79.4µM (no result: PI5P4K alpha inh, WRN helicase inh, POLB inh, POLH inh)
O=[N+]([O-])c1ccc(S(=O)Cc2ccccc2)c([N+](=O)[O-])c1 (stereo unspecified)	WRN helicase inh 10µM, POLI inh inconclusive (no result: POLB inh)
CC(=O)Nc1n[nH]c(=S)s1	PI5P4K alpha inh -85.7, WRN helicase inh inconclusive, POLH inh inconclusive (no result: POLB inh)
Cc1oc2cc3oc(=O)c(CCC(=O)NCCC(=O)O)c(C)c3cc2c1C	POLH inh 56µM
COc1ccc(/C=C2\CCn3c2nc2cc(C(=O)O)ccc2c3=O)cc1OC	PI5P4K alpha inh inconclusive, WRN helicase inh inconclusive
COc1cc(C(c2c(C)[nH][nH]c2=O)c2c(C)[nH][nH]c2=O)ccc1OS(=O)(=O)c1ccccc1	POLI inh 10µM (no result: PI5P4K alpha inh)
COc1ccccc1/C=C(/CC(=O)NCc1ccc(F)cc1)c1nc2ccccc2s1	PI5P4K alpha inh inconclusive, POLB inh 44.7µM, POLH inh inconclusive, POLI inh inconclusive
O=C(NN=Cc1ccc(F)cc1)c1ccccc1NS(=O)(=O)c1cccs1	none (no result: POLB inh)
Nc1nc(SCC(=O)c2cc(F)ccc2F)n[nH]1	none
Cc1ccc(NC(=O)CSC(N)=O)cc1Cl	POLI inh 13µM
O=c1cc(O)cc(/C=C/c2ccc(O)c(O)c2)o1	POLK inh 0.75µM, POLB inh 0.22µM, POLH inh 0.79µM, POLI inh 0.71µM (no result: PI5P4K alpha inh, WRN helicase inh)
C/C=C/C(=O)N1CC2(CC(c3cccc(NC(=O)CC)c3)=NO2)C[C@H]1C(N)=O (stereo partly specified)	none
CCOC(=O)N1CCN(C(=O)C[C@@H]2C[C@@]3(C(=O)OC)CC(C)(C)CC=C3N(CCc3ccc(OC)c(OC)c3)C2=O)CC1	none (no result: POLK inh, POLB inh, POLH inh, POLI inh)
O=C(N=Nc1c(O)[nH]c2ccc(F)cc12)c1ccc(NS(=O)(=O)c2cccs2)cc1	POLH inh inconclusive (no result: POLB inh)
Cc1ccc(C)c(NC(=O)NNC(=O)c2cc3ccccc3cc2O)c1	POLK inh inconclusive, POLB inh 35µM, POLH inh inconclusive, POLI inh 35µM
COc1ccc(NC(=O)c2oc3ccccc3c2NC(=O)C23CC4CC(CC(C4)C2)C3)cc1	none (no result: PI5P4K alpha inh, WRN helicase inh)
CCOc1ccc(C(=O)N/N=C/c2cc([N+](=O)[O-])cs2)cc1	POLB inh 14µM, POLI inh 35µM
CC/C(=N\NC(N)=O)c1ccc(OC(F)F)cc1	none
O=C(COCc1cc(-c2ccc(F)cc2)on1)Nc1cccc(Cl)c1Cl	none (no result: PI5P4K alpha inh, WRN helicase inh)
O=C(CN1C(=O)CC(c2ccco2)Sc2ccccc21)Nc1ccccc1F (stereo unspecified)	PI5P4K alpha inh inconclusive, WRN helicase inh inconclusive, POLH inh inconclusive, POLI inh 45µM
Cc1csc(NC(=O)CSc2nc3[nH]c(=O)cc(O)c3s2)n1	POLH inh 28µM (no result: POLB inh)
Oc1c(Cl)cc(Cl)cc1C=Nc1ccc(Br)cc1	PI5P4K alpha inh -54.6, POLH inh inconclusive
Cc1ccc(NC(=O)N(Cc2cn(C)c3ccccc23)C2CCCCC2)cc1C	none (no result: PI5P4K alpha inh, WRN helicase inh)
NC(=O)CSc1nc2scc(-c3ccco3)c2c(=O)n1-c1ccccc1	POLK inh 45µM, PI5P4K alpha inh -70, WRN helicase inh inconclusive, POLB inh inconclusive, POLH inh 79µM, POLI inh 11µM
CNS(=O)(=O)c1ccc2nc(NC(=O)/C=C/c3ccco3)sc2c1	POLK inh inconclusive, PI5P4K alpha inh inconclusive, POLB inh inconclusive, POLI inh 50.1µM
COc1cc(/C=C2\SC(=Nc3ccccc3)NC2=O)cc(Cl)c1O	PI5P4K alpha inh -104, WRN helicase inh inconclusive, POLB inh 56µM, POLH inh inconclusive
O=C(CCN1C(=O)/C(=C/c2cccs2)SC1=S)Nc1ccc(C(=O)O)c(O)c1	PI5P4K alpha inh -58, POLB inh inconclusive, POLH inh 40µM

Screening data: PubChem, National Center for Advancing Translational Sciences (NCATS)
